# Reference: PubChem BioAssay (NCI)
# About 79,000 compounds went through this panel and 15% of them were active in at least one assay; those are over-represented in the sample as a whole. A number with no mark means an inactive call. Calls of active or inactive are those of the source. Cut-off read from the data, not from the text of the source: active = growth inhibition above about 70%; inactive = the rest.
# How the values were obtained:
# [1] = NCI Yeast Anticancer Drug Screen. Data for the rad50 strain (AID 155);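 note: 0% = growth of vehicle-only cultures of the same strain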; settings: S. cerevisiae rad50 strain growth inhibition, stronger effect = higher value
# Summary of the method: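 A DNA repair-deficient yeast mutant serves as the test organism; compound-induced growth inhibition is calculated against vehicle-treated cells.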
# [2] = NCI Yeast Anticancer Drug Screen. Data for the mec2-1 strain (AID 157); settings: S. cerevisiae mec2-1 strain, stronger effect = higher value
# Summary of the method: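 Cells of the genetically defined mec2-1 yeast strain are incubated with test compound. Inhibition of growth is calculated against vehicle-treated controls.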
# [3] = NCI Yeast Anticancer Drug Screen. Data for the sgs1 mgt1 strain (AID 161);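 note: 0% = growth of cultures given vehicle only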; settings: S. cerevisiae sgs1 mgt1 strain, stronger effect = higher value
# Summary of the method: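 Test agents were incubated with a DNA-repair-mutant yeast strain. Growth was then read and compared against vehicle-treated controls.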
# [4] = NCI Yeast Anticancer Drug Screen. Data for the cln2 rad14 strain (AID 165);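 note: 0% = growth equal to vehicle treated cultures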; settings: S. cerevisiae cln2 rad14 strain, stronger effect = higher value
# Summary of the method: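 The screen exposed genetically defined yeast (cln2 rad14) to test compounds and scored growth inhibition relative to vehicle-treated controls.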
# [5] = NCI Yeast Anticancer Drug Screen. Data for the bub3 strain (AID 167); settings: S. cerevisiae bub3 mutant strain, stronger effect = higher value
# Summary of the method: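 Inhibition values come from growth of compound-treated mutant yeast normalised to vehicle-treated controls.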
# [6] = NCI Yeast Anticancer Drug Screen. Data for the mlh1 rad18 strain (AID 175); settings: S. cerevisiae mlh1 rad18 strain growth inhibition, stronger effect = higher value
# Summary of the method: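 Compound-treated yeast growth, normalised to vehicle controls. Strain bears defined DNA repair mutations.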
# [7] = at 5.0 µM (retest, dose inferred, filed as 0.5)
# [8] = at 50.0 µM (retest, dose inferred, filed as 5.0)
SMILES,"growth inhibition [1, 7]","growth inhibition [1, 8]",growth inhibition ([1]; at 50.0 µM),"growth inhibition [2, 7] [%]","growth inhibition [2, 8]",growth inhibition ([2]; at 50.0 µM),"growth inhibition [3, 7]","growth inhibition [3, 8]",growth inhibition ([3]; at 50.0 µM),"growth inhibition [4, 7]","growth inhibition [4, 8]",growth inhibition ([4]; at 50.0 µM),"growth inhibition [5, 7]","growth inhibition [5, 8]",growth inhibition ([5]; at 50.0 µM),"growth inhibition [6, 7]","growth inhibition [6, 8]",growth inhibition ([6]; at 50.0 µM)
O=C(CC(C(=O)O)c1c[nH]c2ccccc12)c1ccccc1 (configuration not stated),-2%,-2%,45.4%,-3,7%,-18.6%,-5%,0%,56.8%,-5%,-63%,-16.6%,-1%,7%,93.8% (active),-4%,1%,-0.1%
CCOC(=O)CN1C(=O)S/C(=C/c2ccc([N+](=O)[O-])o2)C1=O,9%,93% (active),77.2% (active),3,94% (active),76% (active),12%,98% (active),91.3% (active),-3%,89% (active),56.3%,3%,96% (active),86% (active),21%,96% (active),87.1% (active)
CCCCCCCCCCCCCCCCCC(=O)Nc1ccn(C2OC(CO)C(O)C2O)c(=O)n1 (configuration not stated),19%,4%,75.2% (active),9,15%,83.6% (active),43%,41%,67.8%,40%,45%,80.2% (active),48%,43%,82.3% (active),15%,4%,82.8% (active)
CCOP(=O)(OCC)OC1c2[nH]ccc2-c2cc(C(=O)OC)[nH]c2C1OC (configuration not stated),3%,11%,12.5%,0,10%,25.9%,-3%,17%,83.2% (active),-6%,6%,5.9%,3%,-2%,21.5%,-5%,15%,61.4%
Clc1ccc(/C(=C/c2ccccc2)Cn2ccnc2)cc1,88% (active),93% (active),75.6% (active),64,86% (active),78.8% (active),86% (active),90% (active),75% (active),85% (active),83% (active),70.5% (active),70% (active),93% (active),81% (active),83% (active),90% (active),78.5% (active)
CC12CCC(O)CC1=CCC1C2CCC2(C)C(NC(=O)C(Cc3ccc(O)cc3)NC(=O)OCc3ccccc3)CCC12 (configuration not stated),24%,94% (active),-7.7%,21,97% (active),2.95%,22%,96% (active),-2.85%,21%,94% (active),38.6%,-4%,93% (active),-5.4%,41%,96% (active),-8.2%
Cc1ccc2c(c1)C(O)(c1ccccc1)CCS2 (configuration not stated),87% (active),95% (active),90.2% (active),58,97% (active),77.2% (active),86% (active),97% (active),91.8% (active),16%,96% (active),71.2% (active),46%,96% (active),86.8% (active),66%,94% (active),94.3% (active)
C=CCOC(=O)N(C(=O)OCC=C)C(Cc1ccc(O)cc1)C(=O)NNc1ccccc1 (configuration not stated),17%,65%,53.4%,2,33%,44.5%,11%,51%,69.7%,5%,56%,39%,16%,90% (active),70%,20%,62%,84.3% (active)
O=CC(=O)CC(O)CO (configuration not stated),0%,74% (active),78.4% (active),5,69%,72.9% (active),4%,81% (active),67.6%,1%,94% (active),89.3% (active),0%,87% (active),98.7% (active),-14%,67%,76.3% (active)
